Out of some 16,000 compounds screened, about 2,600 (16%) were called active. Inconclusive results (about 20%) are left out. Calls come from the whole dose curve; as a rule, active = well fitted curve in the direction sought with a large enough effect; inconclusive = small, poorly fitted or top-dose-only effect, or effect the other way; inactive = no such curve, though single readings can be large or run the other way. The list is a sample of the results.
Each compound was assayed against Cytochrome P450 2D6 (Homo sapiens) (UniProt P10635) (assay: Cytochrome panel assay with activity outcomes). Conditions: recombinant CYP, pro-luciferin dealkylation, luminescence, p450-cyp2d6; series mostly up to 57.1 µM; activity, negative = inhibition: at the top concentration.
% is set by controls: 0 for no effect and ±100 for the full control effect.

Cytochrome P450 2D6 (Homo sapiens), sequence (P10635 whole entry, looked up): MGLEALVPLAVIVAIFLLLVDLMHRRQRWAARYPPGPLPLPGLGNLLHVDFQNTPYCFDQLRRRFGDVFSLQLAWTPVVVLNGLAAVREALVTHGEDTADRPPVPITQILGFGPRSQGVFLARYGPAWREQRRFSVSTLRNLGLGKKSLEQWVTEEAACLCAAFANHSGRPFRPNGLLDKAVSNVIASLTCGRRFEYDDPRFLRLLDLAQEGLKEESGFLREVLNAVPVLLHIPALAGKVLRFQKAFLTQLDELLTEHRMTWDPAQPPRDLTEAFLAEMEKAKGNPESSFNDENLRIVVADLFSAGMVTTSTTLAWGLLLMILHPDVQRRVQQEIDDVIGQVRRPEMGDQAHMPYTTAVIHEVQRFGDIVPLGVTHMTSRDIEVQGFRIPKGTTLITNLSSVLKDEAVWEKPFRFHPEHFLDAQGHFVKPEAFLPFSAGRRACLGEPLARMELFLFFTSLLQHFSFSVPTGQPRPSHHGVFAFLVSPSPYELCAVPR

SMILES	activity, negative = inhibition	AC50
Cc1ccccc1OCCNC(=S)Nc1ccccc1	-6.27% (inactive)	
N#Cc1c2c(c(-n3cnc4ccccc43)n3c1nc1ccccc13)CCC2	1.48% (inactive)	
CC(=O)NCCNc1ncnc2ccc(-c3ccccc3C)cc12		20 µM (active)
CCNC(=O)C1CC(=O)OC12CCCCC2 (configuration not stated)	20.8% (inactive)	
CCOC(=O)c1sc(NC(=O)CSc2n[nH]c(-c3ccc(Cl)cc3Cl)n2)c(C#N)c1C		28.2 µM (active)
CCOC(=O)N/N=C/c1ccc(C)o1	1.51% (inactive)	
O=C(c1cccc(F)c1)N1CCC2(CC1)CN(c1cccc(-c3ccccc3)c1)C2	0.562% (inactive)	
Fc1ccc(Nc2nc(-c3ccoc3)nc3ccccc23)cc1		inactive
CN1CCc2ccccc2[C@@H]1Cc1ccccc1NC(=O)c1sc2ccccc2c1Cl		0.0794 µM (active)
CCNc1ncc2nc(-c3ccc(Cl)cc3)c(=O)n(Cc3ccc(F)cc3)c2n1	-0.819% (inactive)	
CN[C@]1(C)[C@H]2CC[C@@H](C2)C1(C)C	-10% [at 25.6 µM] (inactive)	
Cn1c(=O)c(CCc2ccccc2)nc2cncnc21	-15% (inactive)	
Cc1nc(S(=O)(=O)N2CCOCC2)c(C#N)c(C)c1Cl	11.6% (inactive)	
COc1ccc([C@@H](Nc2ccccn2)c2cc(C(C)(C)C)cc(C(C)(C)C)c2O)cc1	-16.7% [at 11.4 µM] (inactive)	
COc1ccc(Oc2ncc3nc(CCc4ccccc4)c(=O)n(CCC#N)c3n2)cc1	-6.14% (inactive)	
CCC/C=C(\CCC)C(NC(=O)OCC(C)C)c1ccc(C(=O)OC)cc1 (configuration not stated)	-9.01% (inactive)	
CCn1c(=O)c2c(nc3n2CCS3)n(C)c1=O	4.82% (inactive)	
COc1cccc([C@H]2Oc3ccc(OC)cc3/C(=N\O[C@@H](C)c3cn([C@H](CO)Cc4ccccc4)nn3)[C@@H]2O)c1	-6.89% [at 11.4 µM] (inactive)	
C[C@@H]1CCC[C@H](C)N1	0.216% [at 25.6 µM] (inactive)	
CCOC(=O)C(C)Sc1ncc(OC)c(Sc2ccc(Cl)cc2)n1 (configuration not stated)	-12.6% (inactive)	
C[C@@H]1O[C@H](O[C@@H]2[C@@H](Oc3cc(O)c4c(c3)O[C@H](c3ccc(O)cc3)CC4=O)O[C@@H](CO)[C@@H](O)[C@H]2O)[C@@H](O)[C@H](O)[C@@H]1O	2% [at 25.6 µM] (inactive)	
CC(C)c1ccc(NC(=O)N(CCc2nc3ccccc3[nH]2)C2CCCC2)cc1		2.51 µM (active)
CC(=O)N1CCC2(CC1)CN(C(=O)Nc1cccc(C#N)c1)C2	-3.86% (inactive)	
CNC(=O)NC(=S)NC(=O)c1ccc(OC)cc1	-4.2% (inactive)	
CCOc1cc(CNCCc2ccc(S(N)(=O)=O)cc2)cc(Cl)c1OCc1ccccc1		0.355 µM (active)
Cc1cccc(NC(=O)Cn2c(=O)oc3ccccc32)c1		3.16 µM (active)

SMILES	activity, negative = inhibition	AC50
CCC(CC)C(=O)Nc1cccc(C(=O)Nc2ccc(OC)cc2[N+](=O)[O-])c1	13% (inactive)	
CC(=O)c1cc(NC(=O)c2cccc(C(F)(F)F)c2)c(=O)oc1/C=C/N(C)C	-1.04% (inactive)	
COc1ncc2nc(-c3ccc(Cl)cc3)c(=O)n(-c3ccccc3)c2n1	-2.38% (inactive)	
CN(C)CCN1C(=O)C(O)=C(C(=O)c2cc3ccccc3o2)C1c1cccc(Br)c1 (configuration not stated)	-8.66% (inactive)	
CCCSc1nc(SCC(=O)NCc2ccccc2)c2c3c(sc2n1)COC(C)(CC)C3 (configuration not stated)	-15.9% (inactive)	
COc1ccc(N2CCN(CCNC(=O)c3c(C)cc(=O)oc3C)CC2)cc1	2.34% (inactive)	
CCCc1nc2sc3ccccc3c(=O)c2c(=O)n1CCOC	12.1% (inactive)	
OC1CC2CC[C@H](C1)N2CCCN1c2ccccc2Sc2ccc(Cl)cc21 (some centres not stated)		0.0631 µM (active)
CCC(C)n1c(NC(=O)c2ccccc2)c(C#N)c2nc3ccccc3nc21 (configuration not stated)	-25% (inactive)	
COCCn1c(=O)c(-c2cn(C)c3ccccc23)nc2cncnc21	-5.12% (inactive)	
O=C(/C=C\c1ccccc1)c1ccccc1O	-5.64% [at 11.4 µM] (inactive)	
CCOC(=O)CCN1C(=O)[C@H]2[C@H]3[C@H](O)[C@H](O)C/C(=N/OC[C@@H](O)COCc4ccco4)[C@@H]3CC[C@@H]2C1=O	7.94% [at 11.4 µM] (inactive)	
COc1ccc(NC(=O)N2CCCC3(CCN(C(=O)c4cccc(F)c4)CC3)C2)cc1	1.41% (inactive)	
Cc1ccc(S(=O)(=O)Nc2ccccc2C(=O)c2ccc(C)c(C)c2)cc1	2.37% [at 11.4 µM] (inactive)	
CCC(c1nnnn1CCOC)N1CCN(C(=O)c2ccco2)CC1 (configuration not stated)	-6.06% (inactive)	
CC1=NN(c2ccccc2)C(=O)/C1=C\N1CC(C)OC(C)C1 (configuration not stated)	19.5% (inactive)	
O=c1[nH]c2ccccc2n1CCCN1CCN(C(c2ccccc2)c2ccccc2)CC1		0.794 µM (active)
O=C(c1ccncc1)N1CCC2(CCCN(C(c3ccccc3)c3ccccc3)C2)CC1		0.0398 µM (active)
CCOC(=O)C1=C(CSc2nc(-c3ccccc3)ccc2C#N)OC(N)=C(C#N)C1c1ccc(OC)cc1 (configuration not stated)	-9.31% (inactive)	
Cc1ccc(C(=O)NCC2CCCO2)cc1N1CCCC1=O (configuration not stated)	-3.42% (inactive)	
C#CCSc1nnc(-c2cc3c(C(F)(F)F)nn(C)c3s2)n1C	-7.93% (inactive)	
O=C1[C@H]2[C@H]3[C@H](O)[C@H](O)C/C(=N/OC[C@@H](O)COCc4ccco4)[C@H]3CC[C@@H]2C(=O)N1C1CCCCC1	2.44% [at 11.4 µM] (inactive)	
CN(Cc1ccco1)c1cc(-c2cccnc2)ncn1	-7.76% (inactive)	
N#CC(C#N)=CNCCN1CCN(C=C(C#N)C#N)CC1	5.03% [at 11.4 µM] (inactive)	
COC(=O)N1CCC2(CCN(C(=O)Nc3ccccc3)CC2)CC1	-11.2% (inactive)	
Cc1ccc(/C=C2\Sc3ccccc3C2=O)s1		15.8 µM (active)

SMILES	activity, negative = inhibition	AC50
c1nc(NCCN2CCOCC2)c2cc(-c3ccoc3)ccc2n1		2 µM (active)
NCC[C@H]1CCC[C@H](CCN)N1	-7.7% (inactive)	
CCOC(=O)c1c(C)nc2sc3c(=O)n(-c4ccc(OC)cc4)nnc3c2c1-c1ccc(OC)cc1	-1.38% (inactive)	
COC(=O)[C@@H]1[C@@H]2C[C@H]3c4[nH]c5ccccc5c4CCN3C[C@@H]2CC[C@@H]1OS(=O)(=O)O	-18.5% [at 11.4 µM] (inactive)	
O=C(O)c1cc(S(=O)(=O)NCC2CCCO2)ccc1Cl (configuration not stated)	7.8% (inactive)	
CC(C)n1c(O)c(/C=C2\C=Nc3ccccc32)sc1=Nc1ccccc1	-18% (inactive)	
CC[C@](N)(C(=O)O)C(C)C	10.5% [at 11.4 µM] (inactive)	
CC1(C)CC(=O)C2=C(C1)N(c1ccc(F)cc1)C(N)=C(C#N)C2c1cccs1 (configuration not stated)	-3.42% (inactive)	
FC(F)(F)c1cc(C(F)(F)F)c2ccc(N/N=C/c3cccc(Cl)c3)nc2n1	13.3% (inactive)	
CCCSc1nnc2n(N)c(=O)c3ccccc3n12	-7.37% (inactive)	
CCCc1c(OCCCOc2ccc(OCC(=O)O)cc2)ccc(CC=O)c1O	10.9% (inactive)	
O=C(O)CCC(O)=C1S(=O)(=O)OCCOS1(=O)=O	-8.4% [at 11.4 µM] (inactive)	
CCOc1ccc(C(C)=O)cc1N1C(=O)C2C3C=CC(C3=C(C)C)C2C1=O (configuration not stated)	-2.5% (inactive)	
CCNc1ncc2nc(-c3ccc(OC)cc3)c(=O)n(Cc3ccc(F)cc3)c2n1	6.64% (inactive)	
CC(=O)Nc1ccc(NC(=O)CC2Nc3cccc4cccc(c34)NC2=O)cc1 (configuration not stated)	-14.1% (inactive)	
N#CCCn1c(=O)c(-c2ccccc2)nc2cnc(Nc3ccccc3)nc21	4.06% (inactive)	
CCn1nnnc1SCC(=O)NC1CCCC1	-28.2% (inactive)	
COC(=O)C(CCSC)NC(=O)c1cccc([N+](=O)[O-])c1 (configuration not stated)	11.3% (inactive)	
COc1ccc(C2=NC(C(F)(F)F)(C(F)(F)F)c3c(n(C)c(=O)n(C)c3=O)N2)cc1	2.5% (inactive)	
Cc1cccc(C)c1NC(=O)N1CCC(N2CCCCC2)CC1	-13.6% (inactive)	
COC(=O)c1nn(-c2ccccc2)c(=O)cc1Oc1ccccc1		inactive
Cc1ccc(C)c(NC(=O)Cn2nnc(C(=O)NCc3cccs3)c2N)c1	-4.92% (inactive)	
CCN(CC)CCNC(=O)c1ccc(Cl)c(S(=O)(=O)Nc2ccccc2OC)c1	-21.3% (inactive)	
O=C(CSc1ccc(Cl)cc1)Nc1cccc(-c2nc3ncccc3o2)c1		8.91 µM (active)
COC(=O)c1cc2c(ccn2-c2ccc(F)cc2)n1CC(C)C	13.8% (inactive)	
Cc1cccc(CNc2ncnc3ccc(-c4cccnc4)cc23)c1		12.6 µM (active)

SMILES	activity, negative = inhibition	AC50
COc1cc(C)ccc1OCCCOc1ccccc1Cl		inactive
CCCCOC(=O)c1ccc(NC(=S)NC(=O)c2c(Cl)cnn2C)cc1	-16.6% (inactive)	
CCCCNS(=O)(=O)c1ccc(OC)c(Cl)c1Cl	-2.36% (inactive)	
CC(C)NC[C@@H](O)c1ccc(O)c2ncccc12	-18.5% [at 11.4 µM] (inactive)	
COc1ccc(/C=N/OCc2nc3c4c(ncn3n2)Oc2ccc3ccccc3c2C4c2ccccc2)cc1 (configuration not stated)	-1.08% (inactive)	
CCOC(=O)N1CCN(C(=O)c2ccc(Cl)c(S(=O)(=O)N3CCOCC3)c2)CC1	-1.98% (inactive)	
Cc1ccc(S(=O)(=O)NC(=O)OC23COCN2COC3)cc1	18.1% [at 11.4 µM] (inactive)	
O=C(Nc1cccc2nsnc12)c1ccc(-c2cccc(Cl)c2)o1	-5.52% (inactive)	
COCOc1cc(OC)ccc1C(=O)/C=C\c1ccc2c(c1)OCO2		3.98 µM (active)
CCOC(=O)N1CCN(c2nc(-c3cccs3)cc(C(F)(F)F)n2)CC1	-26.9% (inactive)	
CC(C)CN1CCCC2(CCN(C(=O)c3cc(C(F)(F)F)cc(C(F)(F)F)c3)CC2)C1		10 µM (active)
O=C(Nc1ccc2ccccc2c1)[C@@H]1C[C@H]1[C@@H](NP(=O)(c1ccccc1)c1ccccc1)c1ccccc1	-10.1% (inactive)	
NC(=O)[C@H]1CC2(CC(c3cccc(NC(=O)c4ccccc4)c3)=NO2)CN1C(=O)[C@H]1CCC(=O)N1 (some centres not stated)	0.596% (inactive)	
N[C@H](C(=O)O)c1ccc(C(=O)O)cc1	3.45% (inactive)	
CN1CCCC2(CCN(C(=O)c3cc(C(F)(F)F)cc(C(F)(F)F)c3)CC2)C1	-5.92% (inactive)	
CC(C)(Oc1ccc(CCNC(=O)c2ccc(Cl)cc2)cc1)C(=O)O	4.92% [at 25.6 µM] (inactive)	
CCc1ccc(N2C(=O)c3ccc4c5c(ccc(c35)C2=O)CC4)cc1	-7.44% (inactive)	
COc1cc2nc(N(C)CCCNC(=O)[C@@H]3CCCO3)nc(N)c2cc1OC	-16% [at 25.6 µM] (inactive)	
CN1CCN(c2cc(-c3ccc(N(C)C)cc3)ncn2)CC1	-3.44% (inactive)	
CN(Cc1ccco1)c1nc(-c2ccc3c(c2)OCO3)nc2ccccc12		10 µM (active)
c1ccc2[nH]c(NC3=NCCC3)nc2c1	-17.9% (inactive)	
COCCNc1ccnc(-c2ccccc2C)n1	-6.07% (inactive)	
Cc1cc(C(=O)N/N=C/c2cccc([N+](=O)[O-])c2)c(C)o1	-11.5% (inactive)	
O=C1CCC[C@@H](C(C(=O)OCc2ccccc2)C(=O)OCc2ccccc2)C1	-12.9% [at 11.4 µM] (inactive)	
